Results on 48 compounds are retold here after PubChem BioAssay AID2417 (National Center for Advancing Translational Sciences (NCATS), 2010).

Screen size: about 140,000 compounds; about 4,300 (3.1%) were called active. Roughly 21% stayed inconclusive and do not appear here. The sample as a whole holds a higher share of actives than the screen did. Values without a mark were called inactive.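 Rule for the calls: active = readout at or below -70, meaning at least 70% loss of cells showing the perinucleolar compartment, a nuclear body marking cancer cells; inconclusive = readout between -30 and a set limit; inactive = the rest.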

The nature of this experiment: High Content Assay for Compounds that inhibit the Assembly of the Perinucleolar Compartment.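 Note: plate controls were DMSO wells for no effect and camptothecin positive control wells for full effect.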 Conditions: PC3M PTB-GFP, PNC prevalence imaging, 16 h; at 10 µM; active compounds read low. Summed up: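 PC3M cells stably expressing PTB-GFP, 750–1000 cells/well, treated 16 h at 37 °C with compound (23 nl of library stock), in duplicate. After paraformaldehyde fixation and Hoechst stain, imaged at 20x; PNC prevalence scored by image analysis.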
As to `CC1=C(C(=O)Nc2ccccc2)C(c2ccco2)C(C#N)=C(SCC(N)=O)N1` (stereo not drawn), the activity change (PNC), negative = inhibition was -15.2%.

For `CC(=O)c1ccc(NC(=S)NC(=O)CC(C)C)cc1`, the activity change (PNC), negative = inhibition was 18.7%.

On to `CC(Sc1nc(-c2ccccc2)cc(C(F)(F)F)n1)C(=O)Nc1ccc2c(c1)OCO2` (stereo not drawn), for which the activity change (PNC), negative = inhibition was -18%.

Consider `Cc1cc(C)cc(NC(=S)NCc2ccc(F)cc2)c1`, for which the activity change (PNC), negative = inhibition is 35.9%.

As for `Cc1cc(Cl)ccc1NC(=S)N1CCC(C(N)=O)(N2CCCCC2)CC1`, the activity change (PNC), negative = inhibition is 74.5%.

As to `COc1ccccc1NC(=O)C1=C(C)Nc2ncnn2C1c1ccc(C)o1` (stereo not drawn), the activity change (PNC), negative = inhibition is -27.1%.

Take `O=C(CSCc1ccc(Cl)cc1)N1CCN(Cc2ccc3c(c2)OCO3)CC1`: the activity change (PNC), negative = inhibition was -86.5% (active).

Take `CCOc1ccc2[nH]c(=O)c(CN(Cc3nnnn3Cc3ccccc3)CC3CCCO3)cc2c1` (stereo not drawn): the activity change (PNC), negative = inhibition is -2.29%.

For `CCn1c(Cc2ccccc2)nnc1SCC(=O)Nc1ccccc1`, the activity change (PNC), negative = inhibition is -27.9%.

Regarding `O=C(N/N=C/c1coc2ccccc2c1=O)c1cc2ccccc2o1`, the activity change (PNC), negative = inhibition was 11%.

With `COc1ccc(Cc2nnc(N/N=C/c3ccccc3O)[nH]c2=O)cc1OC`, the activity change (PNC), negative = inhibition was -84.6% (active).

Regarding `COc1ccc(C2CC(c3ccccc3)=NN2C(=O)c2ccc(Cl)c([N+](=O)[O-])c2)cc1` (stereo not drawn), the activity change (PNC), negative = inhibition was 27.8%.

As to `Cc1nn(Cc2ccc(F)cc2)c(C)c1NC(=O)c1noc2c1CCc1ccccc1-2`, the activity change (PNC), negative = inhibition was -5.67%.

`Cc1ccc(C)c(S(=O)(=O)n2cnc3ccccc32)c1`: the activity change (PNC), negative = inhibition was -9%.

For `COc1ccc(C(=O)COC(=O)c2ccc3ccccc3n2)cc1`, the activity change (PNC), negative = inhibition is -89.8% (active).

As for `COc1ccccc1N(C(=O)Cn1nnc2ccccc21)C(C(=O)NCc1ccco1)c1ccc(C)o1` (stereo not drawn), the activity change (PNC), negative = inhibition is 20.9%.

On to `CC(=O)Nc1ccc(C(=O)OCC(=O)Nc2ccc([N+](=O)[O-])cc2C(F)(F)F)cc1`, for which the activity change (PNC), negative = inhibition was -8.91%.

`Cn1c(=O)c2c(nc(SCC(=O)Nc3ccccc3N3CCCCC3)n2C)n(C)c1=O`: the activity change (PNC), negative = inhibition was -26.8%.

For `O=C(/C=C/c1cccc([N+](=O)[O-])c1)NCCSCc1ccco1`, the activity change (PNC), negative = inhibition is -113% (active).

`O=[N+]([O-])c1cc(S(=O)(=O)N2CCCC2)ccc1NN=C1CCCC1`: the activity change (PNC), negative = inhibition was 27.5%.

With `CCCCc1cc2c(s1)CCCC/C2=N/O`, the activity change (PNC), negative = inhibition is 0.0645%.

Take `COc1ccc(/C=C/C(=O)OCC(=O)NCc2cccs2)cc1OC`: the activity change (PNC), negative = inhibition is -1.51%.

For `O=C1CC(NNc2ccccc2)C(=O)N1c1cccc(Cl)c1` (stereo not drawn), the activity change (PNC), negative = inhibition is 44.7%.

Take `COc1cc(NC(=S)NNC(=O)CC(C)C)c(OC)cc1Cl`: the activity change (PNC), negative = inhibition was 20.5%.

Take `Nc1nc(NCCCN2CCOCC2)nc(Nc2ccccc2)c1[N+](=O)[O-]`: the activity change (PNC), negative = inhibition is -16.9%.

As to `O=C(CNCCO)NC12CC3CC(CC(C3)C1)C2`, the activity change (PNC), negative = inhibition was 20.6%.

With `Cc1ccc(OCC(=O)N/N=C/c2ccncc2)cc1`, the activity change (PNC), negative = inhibition is 28.2%.

On to `c1ccc2cc(OCCN3CCCC3)ccc2c1`, for which the activity change (PNC), negative = inhibition is -15.5%.

With `Cc1cc(C)nc(NC(=O)Nc2ccccc2C(F)(F)F)n1`, the activity change (PNC), negative = inhibition was -23.4%.

In the case of `COc1ccc(OCCCON2C(=O)c3ccccc3C2=O)cc1`, the activity change (PNC), negative = inhibition was 0.67%.

On to `CC(=O)c1ccc(NC(=O)Nc2ccc([N+](=O)[O-])cc2C)cc1`, for which the activity change (PNC), negative = inhibition is -13%.

As to `CCOC(=O)CSc1nnc(NC(=O)c2cccc(S(=O)(=O)N3CCCCC3)c2)s1`, the activity change (PNC), negative = inhibition was 19.2%.

As to `CCOC(=O)c1[nH]c2ccc(OC)cc2c1NC(=O)N1CCOCC1`, the activity change (PNC), negative = inhibition was -102% (active).

In the case of `COc1ccc(NC(=O)c2ccc(C#CC(C)(C)O)cc2)cc1`, the activity change (PNC), negative = inhibition is -12.4%.

On to `O=C(O)Cc1ccc(NC(=O)c2cccs2)cc1`, for which the activity change (PNC), negative = inhibition is -2.77%.

For the compound `COc1ccc(C(CC(=O)c2ccccc2)S(=O)(=O)c2ccccc2)cc1` (stereo not drawn), the activity change (PNC), negative = inhibition is 10.3%.

As to `Cc1ccc(CCC(=O)Nc2ncc(Cc3cc(Cl)ccc3Cl)s2)o1`, the activity change (PNC), negative = inhibition is -88.9% (active).

Consider `COCCNC(=O)c1ccccc1NS(=O)(=O)c1ccc(C)c([N+](=O)[O-])c1`, for which the activity change (PNC), negative = inhibition is 33%.

Take `Brc1ccc(C2CC(c3ccccc3)=Nc3ccccc3N2)cc1` (stereo not drawn): the activity change (PNC), negative = inhibition was -29.2%.

As for `COCCOC(=O)C1=C(C)N=c2s/c(=C\c3cccs3)c(=O)n2C1c1cccs1` (stereo not drawn), the activity change (PNC), negative = inhibition was -82.9% (active).

Regarding `Cc1cc(C)c(C2C3=C(Nc4c2c(C)nn4-c2ccccn2)c2ccccc2C3=O)c(C)c1` (stereo not drawn), the activity change (PNC), negative = inhibition is -28.9%.

For `CCOC(=O)C1=C(C)NC(=S)NC1c1cccs1` (stereo not drawn), the activity change (PNC), negative = inhibition was -93.3% (active).

`CCc1nnc(NC(=O)C2CCCN2S(=O)(=O)c2ccccc2)s1` (stereo not drawn): the activity change (PNC), negative = inhibition was 0.753%.

In the case of `CCCCNc1nc2c(c(=O)[nH]c(=O)n2C)n1CCOc1ccccc1`, the activity change (PNC), negative = inhibition was 44.9%.

Turning to `O=C(Nc1ccccc1)c1ccc2nsnc2c1`, the activity change (PNC), negative = inhibition is -106% (active).

`O=C(COC(=O)/C=C/c1ccc(S(=O)(=O)N2CCCCCC2)cc1)NCc1ccccc1Cl`: the activity change (PNC), negative = inhibition was 0.0752%.

On to `CN(C)S(=O)(=O)c1cc(NC(=O)CN2C(=O)NC3(CCCc4ccccc43)C2=O)ccc1Cl` (stereo not drawn), for which the activity change (PNC), negative = inhibition was 71.5%.

`Cc1cc(C(=O)COC(=O)CNC(=O)c2ccc(F)cc2)c(C)n1Cc1ccco1`: the activity change (PNC), negative = inhibition is 8.75%.
